Sampled rows, rich in hits. Any-hit rate of the full collection: about 6.6%.
TGFb inhibitor: TGF-b pathway inhibition. 1.2% of 410,000 active. HepG2 CAGA-GFP TGF-b/SMAD3 reporter, GFP fluorescence, 18 h; TGF-beta stimulated, 500 pg/mL final. Potency, µM (series often up to 46.1 µM), most hits filed as inhibitors; also: nearly all actives have a fitted effect of over 65% in size
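First, reporter cells (HEPG2 CAGA-GFP) rested 2 h at 37 degrees C. Next, compounds were pinned in and TGF-beta added to 500 pg/mL final. After 18 h, GFP was imaged per cell and summed per well.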
HT1080 IDH1KD tx: toxicity to HT-1080 IDH1 knockdown cells (counter line); HT-1080 IDH1 knockdown viability, ATP luminescence, 48 h; Potency, µM (titrated, usually from 46.1 µM), hits mostly cytotoxic; 2% of 360,000 active; AID 686971
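CellTiter-Glo luminescence after 48 h compound exposure at 37 degrees C of IDH1-knockdown HT-1080 cells in 5% FBS RPMI. %Activity scaled between DMSO wells and cell-free media wells, with curves fitted and assigned curve classes.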
HepG2 viability: HepG2 cytotoxicity, counter-screen for TGF-b inhibitors. HepG2 CAGA-GFP viability, ATP luminescence, 18 h. Potency, µM (titrated, usually from 46.1 µM), most hits filed as cytotoxic. 0.76% of 410,000 active
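CellTiter-Glo luminescence gave cytotoxicity after 18 hours at 37 degrees C. The cells were HepG2 CAGA-GFP in 1% FBS DMEM, stimulated with 500 pg/mL TGF-beta after compound addition. %Activity was normalised to no-cell wells (complete cell-killing) and DMSO (no toxicity), and curves were fitted and classified.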
KB-3-1 tox: kills parental KB-3-1 adenocarcinoma cells; KB-3-1 viability, CellTiter-Glo ATP luminescence, 72 h; Potency, µM (doses to about 46.1 µM), most hits filed as cytotoxic; 1.4% of 400,000 active; also: nearly all actives have a fitted effect of over 60% in size
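Cytotoxicity measured as CellTiter-Glo luminescence after 72 h at 37 C. Compound titrations were pinned onto drug-naive KB-3-1 parental adenocarcinoma cells grown in DMEM with 10% FBS, and normalized data fitted to concentration-response curves.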
HT1080NT lethal: kills 2HG-producing HT-1080-NT fibrosarcoma cells | 1.6% of 360,000 active | AID 686970 | HT-1080-NT fibrosarcoma viability, CellTiter-Glo ATP luminescence, 48 h | Potency, µM (highest dose often 46.1 µM), actives largely listed as cytotoxic;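 also: NT is the 2HG producing partner of a matched IDH1 knockdown line; nearly all actives have a fitted effect of over 55% in size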
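Viability of the 2HG-overproducing fibrosarcoma line after 48 hours of compound exposure at 37 degrees C was determined by luminescence with CellTiter-Glo, and concentration-effect curves were then fitted and categorized.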
KB-V1 cytotox: KB-V1 MDR subline cytotoxicity. KB-V1 MDR cells viability, CellTiter-Glo, 72 h. Potency, µM (titrated, usually from 46.1 µM), actives largely listed as cytotoxic. 3.4% of 400,000 active; also: nearly all actives have a fitted effect of over 60% in size
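qHTS viability screen in drug-selected KB-V1 MDR cells: 72 h compound treatment at 37 degrees C, ATP luminescence end point.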
Hits are given with their value; n = inactive; u = inconclusive; x = no result shown. Calls follow the shape of the dose curve; as a rule, active = well fitted curve in the direction sought with a large enough effect; inconclusive = small, poorly fitted or top-dose-only effect, or another doubt; inactive = no such curve, though single readings can be large; an effect the other way counts as inactive or inconclusive.

SMILES	TGFb inhibitor	HT1080 IDH1KD tx	HepG2 viability	KB-3-1 tox	HT1080NT lethal	KB-V1 cytotox
Cc1cc(Br)ccc1NC(=O)CNC(=O)Cn1ncc(Cl)c(Cl)c1=O	n	2.6µM	n	5.2µM	3.7µM	u
O=C(Nc1nc2ccccc2s1)c1cc(-c2ccco2)nc2ccccc12	n	u	n	u	u	u
CC(=O)N1CCc2cc(CNS(=O)(=O)c3ccc(F)cc3)ccc21	n	x	n	x	x	x
Cc1oc2c(c1C(=O)Nc1ccccc1Br)C1=NCCN1C=N2	u	x	n	n	x	n
COc1cc2[nH]c3c(=O)n4c(nc3c2cc1OC)SCCC4	u	7.31µM	n	u	7.31µM	u
Cc1ccc(CNC(=O)CCS(=O)(=O)c2ccc3c(c2)CC(C)N3C(=O)C2CC2)cc1 (centres undefined)	u	n	n	21µM	n	n
COc1ccccc1N1CCN(S(=O)(=O)CCNC(=O)COc2ccc(C(C)C)cc2)CC1	u	x	n	x	x	x
CC(=O)N1c2ccc(S(=O)(=O)N3CCCC(C(=O)N4CCC(C)CC4)C3)cc2CC1C (centres undefined)	n	n	n	n	n	21µM
COc1cc(-c2cc(NC(C)=O)c3ncc(-c4ccc(C(C)=O)cc4)n3c2)cc(OC)c1OC	u	u	n	u	n	23µM
Nc1c(-c2ccccc2)c(CSc2nc3ccccc3[nH]2)nn1-c1cccc(Cl)c1	n	n	n	23.1µM	n	u
CCc1ccccc1NC(=O)CN(C)C(=O)CSc1nnc(Nc2cccc(C)c2C)s1	n	n	n	n	n	18µM
CN(C)c1ccc(/C=C/c2ccnc3ccccc23)cc1C=O	u	x	n	n	x	n
O=C(NC1CCCCC1)c1ccc2c(c1)N(Cc1ccccc1Cl)C(=O)c1ccccc1S2	u	x	n	x	x	x
COc1ccccc1CCNC(=O)C(=O)NCC(c1ccco1)S(=O)(=O)c1ccc(F)cc1 (centres undefined)	n	x	n	n	x	n
Cc1ccc(NC(=O)Cn2c(=O)n(Cc3ccco3)c(=O)c3sc4ccccc4c32)c(C)c1	u	x	n	n	x	n
O=C(O)COc1ccc(/C=N/n2cnc3scc(-c4cccs4)c3c2=O)cc1	n	n	n	n	n	n
CC(C)(C)c1ccc(C(=O)Nc2nnc3n2CCS3)cc1	u	x	n	u	x	u
Cn1c(=O)c2c(nc(NCc3ccco3)n2CC(O)COc2ccccc2)n(C)c1=O (centres undefined)	n	n	n	u	n	2.59µM
Nc1cc(S(=O)(=O)N2CCCCC2)ccc1N1CCCCC1	u	n	n	u	n	18µM
CCOc1ccc(NC(=O)C(c2ccccn2)N(C(=O)CCl)c2ccc(OC)cc2)cc1 (centres undefined)	n	n	n	n	n	u
CCc1ccccc1NC(=O)c1cn(C)c(=O)c2ccccc12	n	x	n	n	x	u
Cc1ccc(NS(=O)(=O)c2ccc(C)c(NC(=O)COc3ccccc3)c2)c(C)c1	n	n	n	n	n	20.6µM
COc1ccc(CCNC(=O)Nc2ccc3c(c2)c(=O)n(C)n3Cc2ccc(F)cc2)cc1OC	n	n	n	n	n	n
Cc1ccc(OCC(=O)NCC2(N3CCOCC3)CCCCC2)cc1C	n	x	n	x	x	x
COc1ccc(CNC(=O)CCc2c(C)c3cc4c(C)c(C)oc4cc3oc2=O)cc1OC	n	x	n	x	x	x
SMILES	TGFb inhibitor	HT1080 IDH1KD tx	HepG2 viability	KB-3-1 tox	HT1080NT lethal	KB-V1 cytotox
Cc1ccc(Cn2c(SCc3ccc(C(=O)N4CCCCCC4)cc3)nc3ccncc32)cc1	10µM	x	n	u	x	n
C=CCC[C@H](Cc1ccc(F)cc1)C(=O)OC[C@H](Cc1c[nH]c2ccccc12)NC(=O)[C@@H](CC=C)CC(=O)N(CCO)Cc1ccccc1	u	u	n	n	u	20.6µM
CC1(C(=O)NCc2ccc(F)c(F)c2)Cc2c(-c3cccc(C(N)=O)c3)ccnc2O1 (centres undefined)	n	10µM	n	u	26µM	n
Cc1nc(N)nc(N)c1CCCc1ccc(Cl)c(Cl)c1	u	1.2µM	n	u	8.2µM	u
O=C(c1cnc(N2CCCCC2)c2ccccc12)N1CCN(c2ccc(F)cc2)CC1	u	x	n	n	x	u
COc1ccc(-c2cc(C(=O)Nc3cccnc3)no2)cc1OC	n	n	n	n	n	u
Cc1ccc(NC(=O)Cn2cnc(C(=O)Nc3ccc(C)c(C)c3)n2)cc1C	n	n	n	n	n	n
Cc1ccc2c(c1)N(C(=O)c1ccco1)C(C)(C)c1ssc(=S)c1-2	n	n	n	n	n	9.2µM
CCNC(=S)N1N=C2c3ccccc3CCC2C1c1ccc(F)cc1 (centres undefined)	u	u	n	u	u	20.6µM
CC(=O)Nc1cccc(-c2csc(Nc3cc(C)ccn3)n2)c1	u	n	n	n	u	23µM
Cc1occc1-c1nnc(SCC(=O)N2CCN(c3ccccc3)CC2)n1C	n	n	n	n	n	n
CCCS(=O)(=O)NC(=O)C1(C)CCCN(C(=O)c2ccccc2F)C1 (centres undefined)	n	n	n	n	n	n
Cc1ccc(-c2ccnc(N3CCC(C(N)=O)CC3)n2)cc1	x	x	x	n	x	n
CCCC(=O)N(c1ccc2oc3c(c2c1)CCCC3)S(=O)(=O)c1cc(C)ccc1C	n	x	n	n	x	u
C=CCc1cccc(/C=N/NC(=O)CNc2cccc3ccccc23)c1O	u	u	n	u	u	n
O=c1[nH]c(COc2ccccc2)nc2ccccc12	n	n	n	n	n	u
CC(=O)Oc1ccc(C(=O)Nc2ccccc2NC(=O)c2ccc(OC(C)=O)cc2)cc1	n	n	n	n	n	n
Cc1cc(C(=O)COC(=O)c2ccc(O)cc2O)c(C)n1-c1ccc(OC(F)F)cc1	u	n	n	16.4µM	n	u
CCOc1ccc(NC(=O)CN(C)S(=O)(=O)c2ccc3[nH]c4c(c3c2)CCCC4)cc1	u	x	n	n	x	u
COc1cc(/C=N/N=C(/C(=O)c2ccccc2)c2ccccc2)cc(OC)c1O	u	n	n	n	n	9.2µM
CC1CCCC(NC(=O)C2COc3ccccc3O2)C1C (centres undefined)	u	n	n	n	n	13µM
O=C1c2ccccc2C(c2nnnn2-c2ccc3c(c2)OCCO3)N1Cc1cccs1 (centres undefined)	x	n	x	n	n	u
COc1ccc(NC(=O)CC2C(=O)N(C)C(=S)N2Cc2ccc3c(c2)OCO3)cc1 (centres undefined)	n	n	n	n	n	14.6µM
COc1ccc(-n2nc(C(=O)c3cccs3)cc(-c3nc4ccccc4[nH]3)c2=N)cc1	n	n	n	u	n	16µM
O=[N+]([O-])c1ccc(/C=N/N=C/c2ccc([N+](=O)[O-])o2)o1	u	2.9µM	n	u	4.6µM	8.2µM
COc1ccc(CCNC(=O)c2ccc(Cn3c(=O)c4ccccc4n(CC(=O)C(C)(C)C)c3=O)cc2)cc1OC	n	x	n	n	x	n

Screens: PubChem, National Center for Advancing Translational Sciences (NCATS)
